Reference: PubChem BioAssay AID1611 (NINDS Approved Drug Screening Program, 2009)

test: inducers of human heat shock response, cell-based, HSE luciferase (AID 1611); conditions: human cells, HSE-luciferase heat shock reporter; stronger effect = higher value

**Q.** Which fold change does the source give for `Oc1cccc(O)c1` here?
**A.** 1.06

**Q.** Which fold change does the source give for `CC(C[N+](C)(C)C)OC(N)=O` (centres undefined) here?
**A.** 0.9

**Q.** For `O=c1ccn([C@@H]2O[C@H](COP(=O)(O)OP(=O)(O)OP(=O)(O)O)[C@@H](O)[C@H]2O)c(=O)[nH]1`, which fold change is on record?
**A.** 1.15

**Q.** Which fold change does the source give for `CC1=CC(=O)c2ccccc2C1=O` here?
**A.** 0.86

**Q.** For `CN(C)c1ccc(C(=C2C=CC(=[N+](C)C)C=C2)c2ccc(N(C)C)cc2)cc1`, which fold change is on record?
**A.** 1.22

**Q.** With `COc1ccccc1OCC(O)CO` (centres undefined) as the compound, how does the fold change read?
**A.** 1

**Q.** For `COC1=CC(=O)C[C@@H](C)[C@]12Oc1c(Cl)c(OC)cc(OC)c1C2=O`, which fold change is on record?
**A.** 0.94

**Q.** With `O=C(O)c1cc(=O)c2ccccc2[nH]1` as the compound, how does the fold change read?
**A.** 1.38

**Q.** For `CN1CCN(CC(=O)N2c3ccccc3C(=O)Nc3cccnc32)CC1`, which fold change is on record?
**A.** 1.06

**Q.** With `Nc1ccc(S(=O)(=O)Nc2cnc3ccccc3n2)cc1` as the compound, how does the fold change read?
**A.** 1.17

**Q.** With `COc1ccc2cc3[n+](cc2c1OC)CCc1cc2c(cc1-3)OCO2` as the compound, how does the fold change read?
**A.** 1.07

**Q.** Which fold change does the source give for `COc1c2occc2c(OC)c2c(=O)cc(C)oc12` here?
**A.** 0.96

**Q.** With `NC(N)=NC(=O)c1nc(Cl)c(N)nc1N` as the compound, how does the fold change read?
**A.** 0.89

**Q.** For `CC1(C)O[C@@H]2CC3C4C[C@H](F)C5=CC(=O)C=CC5(C)C4C(O)CC3(C)[C@]2(C(=O)CO)O1` (some centres undefined), which fold change is on record?
**A.** 1.4

**Q.** For `c1coc(CNc2ncnc3nc[nH]c23)c1`, which fold change is on record?
**A.** 1.22

**Q.** For `CN1C2CC(OC(=O)[C@H](CO)c3ccccc3)C[C@H]1[C@H]1OC21` (some centres undefined), which fold change is on record?
**A.** 1.34

**Q.** With `NC(=O)c1cnccn1` as the compound, how does the fold change read?
**A.** 1.78

**Q.** Which fold change does the source give for `CN1C(C(=O)Nc2ccccn2)=C(O)c2sccc2S1(=O)=O` here?
**A.** 0.84

**Q.** Which fold change does the source give for `CC[C@H]1OC(=O)[C@H](C)[C@@H](O[C@H]2C[C@@](C)(OC)[C@@H](O)[C@H](C)O2)[C@H](C)[C@@H](O[C@@H]2O[C@H](C)C[C@H](N(C)C)[C@H]2O)[C@](C)(O)C[C@@H](C)C(=O)[C@H](C)[C@@H](O)[C@]1(C)O` here?
**A.** 0.93

**Q.** With `COc1cc(NS(=O)(=O)c2ccc(N)cc2)nc(OC)n1` as the compound, how does the fold change read?
**A.** 0.93

**Q.** Which fold change does the source give for `CN1CCC[C@@H]1CCO[C@](C)(c1ccccc1)c1ccc(Cl)cc1` here?
**A.** 0.87

**Q.** Which fold change does the source give for `Cn1c(=O)c2c(ncn2CCO)n(C)c1=O` here?
**A.** 0.58

**Q.** Which fold change does the source give for `NCCCC(N)CC(=O)NCC1NC(=O)C(CO)NC(=O)C(N)CNC(=O)C(C2CCN=C(N)N2)NC(=O)/C(=C/NC(N)=O)NC1=O` (centres undefined) here?
**A.** 0.59

**Q.** Which fold change does the source give for `CC(C)COCC(CN(Cc1ccccc1)c1ccccc1)N1CCCC1` (centres undefined) here?
**A.** 0.78

**Q.** For `CC(=O)OCC(=O)[C@H]1CCC2C3CCC4=CC(=O)CC[C@]4(C)C3CC[C@@]21C` (some centres undefined), which fold change is on record?
**A.** 1.05

**Q.** Which fold change does the source give for `NCC(O)CC(=O)O` (centres undefined) here?
**A.** 0.94

**Q.** With `OC[C@H]1O[C@@H](O[C@@H]2[C@@H](CO)O[C@](O)(CO)[C@H]2O)[C@H](O)[C@@H](O)[C@H]1O` as the compound, how does the fold change read?
**A.** 0.82

**Q.** For `N=c1nc(N2CCCCC2)cc(N)n1O`, which fold change is on record?
**A.** 0.77

**Q.** With `Nc1cc(-c2ccncc2)c[nH]c1=O` as the compound, how does the fold change read?
**A.** 1.16

**Q.** With `CN(C)CCC=C1c2ccccc2C=Cc2ccccc21` as the compound, how does the fold change read?
**A.** 0.63

**Q.** Which fold change does the source give for `CC(C)[N+]1(C)C2CC[C@@H]1CC(OC(=O)C(CO)c1ccccc1)C2` (some centres undefined) here?
**A.** 0.91

**Q.** For `CO[C@]12C[C@@H](COC(=O)c3cncc(Br)c3)CN(C)[C@@H]1Cc1cn(C)c3cccc2c13`, which fold change is on record?
**A.** 0.91

**Q.** Which fold change does the source give for `COc1ccc(C2Sc3ccccc3N(CCN(C)C)C(=O)C2OC(C)=O)cc1` (centres undefined) here?
**A.** 0.53

**Q.** For `O=C1c2ccc(O)c(O)c2C(=O)c2c(O)ccc(O)c21`, which fold change is on record?
**A.** 0.67

**Q.** Which fold change does the source give for `CC1(C)S[C@@H]2C(N3C(=O)[C@@H](c4ccccc4)NC3(C)C)C(=O)N2[C@H]1C(=O)O` (some centres undefined) here?
**A.** 1.12

**Q.** With `NC(=O)c1ccc[n+]([C@@H]2O[C@H](COP(=O)([O-])OP(=O)(O)OC[C@H]3O[C@@H](n4cnc5c(N)ncnc54)[C@H](O)[C@@H]3O)[C@@H](O)[C@H]2O)c1` as the compound, how does the fold change read?
**A.** 1.11

**Q.** For `CCCCCCc1ccc(O)cc1O`, which fold change is on record?
**A.** 1.27

**Q.** With `COc1ccc2c(c1)c(CC(=O)O)c(C)n2C(=O)c1ccc(Cl)cc1` as the compound, how does the fold change read?
**A.** 0.9

**Q.** With `Cc1cc(C)nc(NS(=O)(=O)c2ccc(N)cc2)n1` as the compound, how does the fold change read?
**A.** 1.02
